Assay outcomes as filed in PubChem BioAssay.
LmPK inh: inhibitors of Leishmania mexicana pyruvate kinase; purified LmPK, Kinase-Glo ATP luminescence, 1 h; Potency, µM (series often up to 57.5 µM), for the others: at the highest dose activity change, negative = inhibition, hits mostly inhibitors; hit rate 0.37% among 290,000; AID 1721; note: potency is the fitted concentration of half-maximal effect; % is set by controls: 0 for no effect and ±100 for the full control effect
Target sequence (Q27686 whole entry, looked up): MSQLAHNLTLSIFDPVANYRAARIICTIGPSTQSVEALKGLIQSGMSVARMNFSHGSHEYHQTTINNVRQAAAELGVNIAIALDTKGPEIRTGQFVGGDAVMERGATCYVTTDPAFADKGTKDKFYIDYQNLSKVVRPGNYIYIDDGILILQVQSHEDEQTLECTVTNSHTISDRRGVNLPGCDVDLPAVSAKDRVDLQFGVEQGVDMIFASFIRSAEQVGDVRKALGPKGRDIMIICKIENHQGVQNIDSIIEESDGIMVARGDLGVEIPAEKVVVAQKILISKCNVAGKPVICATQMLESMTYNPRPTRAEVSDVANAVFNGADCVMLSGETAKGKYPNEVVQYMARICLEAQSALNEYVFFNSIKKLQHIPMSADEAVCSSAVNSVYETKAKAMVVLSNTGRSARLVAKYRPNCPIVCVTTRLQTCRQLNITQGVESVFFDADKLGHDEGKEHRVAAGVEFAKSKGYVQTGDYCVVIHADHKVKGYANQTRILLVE
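Screened at intermediate enzyme activity to detect both inhibitors and activators: LmPK at 0.1 nM, with a 0.5 nM enzyme column as activation reference. PEP 0.5 mM, ADP 0.1 mM; ATP detected by luminescence after 1 h.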
Tb PYK inh: inhibitors of Trypanosoma brucei pyruvate kinase | TbPYK enzyme, Kinase-Glo Plus ATP luminescence, 45 min | Potency, µM (titrated, usually from 76.8 µM), for inactives: at the top dose activity, negative = inhibition, usual class: inhibitors | hit rate 0.12% among 410,000 | AID 624173; note: potency is the fitted concentration of half-maximal effect; % is set by controls: 0 for no effect and ±100 for the full control effect; nearly all actives have a fitted effect of over 50% in size
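ADP (130 uM final) triggers the TbPYK reaction after compound addition; incubation is 45 min at room temperature. Kinase-Glo Plus is then added and luminescence imaged. Normalized data are fitted to concentration-effect curves.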
Giardia FBPA inh: blocks Giardia fructose-bisphosphate aldolase activity; hit rate 0.71% among 290,000; Potency, µM (highest dose often 59.6 µM), for inactives: at the top dose activity, negative = inhibition, hits mostly inhibitors; purified Giardia FBPA; note: potency is the fitted concentration of half-maximal effect; % is set by controls: 0 for no effect and ±100 for the full control effect; nearly all actives have a fitted effect of over 55% in size
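Giardia FBPA (40 nM reagent) was preincubated 10 min at RT with compound (up to 57.5 uM final), then substrate plus GAPDH/TPI/NAD/arsenate coupling system with diaphorase/resazurin was added; resorufin fluorescence (525/598 nm) was read after 20 min.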
RE007 growth inh: less growth of the S. pombe RE007 Vpr strain; S. pombe RE007 Vpr strain, BacTiter-Glo ATP luminescence, 24 h; Potency, µM (top dose mostly 92.2 µM), inactives show at the highest dose activity change, negative = less growth, usual class: inhibitors; hit rate 0.21% among 360,000; active = well fitted falling curve with a large enough effect; inconclusive = small, poorly fitted or top-dose-only effect; inactive = no such curve, though single readings can be large or run the other way; note: potency is the fitted concentration of half-maximal effect; % is set by controls: 0 for no effect and ±100 for the full control effect; nearly all actives have a fitted effect of over 50% in size
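Fission yeast strain RE007, carrying one chromosomally integrated HIV-1 vpr copy, was seeded at OD 0.01 in PMG+AL medium with 23 nL pinned compound. After 24 h at 30 °C and 99% humidity, viability was read by BacTiter-Glo luminescence.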
LmPK inh confirm: Confirms inhibition of Leishmania mexicana pyruvate kinase; shares compounds with LmPK inh; hit rate 40% among 150; purified LmPK, Kinase-Glo ATP luminescence, 1 h; Potency, µM (highest dose often 57.5 µM), for the others: at the highest dose activity change, negative = inhibition, most hits filed as inhibitors;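 active = compounds giving a full or partial concentration-response curve, as inhibitors or activators; inconclusive = weak, top-dose-only or unclear curve responses; inactive = no response at any tested dose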
Starred values were filed as active, the others as inactive; ? = inconclusive; / = not tested or not shown; [ ] = remark or other dose. Most compounds without a hit are left out; they make up all but 0.95% or so of the library. Unless noted, calls come from the whole dose curve; as a rule, active = well fitted curve in the direction sought with a large enough effect; inconclusive = small, poorly fitted or top-dose-only effect, or another doubt; inactive = no such curve, though single readings can be large; an effect the other way counts as inactive or inconclusive.

SMILES	LmPK inh	Tb PYK inh	Giardia FBPA inh	RE007 growth inh	LmPK inh confirm
c1ccc2c(c1)SCc1c-2[nH]c2ccccc12	/	/	-1%	/	/
CC(C)(C)CC(=O)OCC(=O)[C@@]12OC(C)(C)O[C@@H]1C[C@H]1[C@@H]3CCC4=CC(=O)C=C[C@]4(C)[C@@]3(F)[C@@H](O)C[C@]12C	/	6%	/	/	/
COC(=O)c1sc(NC(=O)c2ccoc2C)nc1C	7.1µM*	-1%	-1%	-1%	16µM*
CN(Cc1cccc(-n2cccn2)c1)Cc1cn(C)nc1-c1ccccc1F	-5%	0%	0%	-10%	-7%
Cn1c(N=Nc2ccccc2)nc2ccccc21	2.2µM*	14µM*	-23%	16µM*	7.3µM*
Cc1ccc2c(c1)CC1(CN2C)C(=O)NC(=O)N(c2ccccc2C)C1=O (stereo not given)	1%	-2%	-19%	1%	/
Cc1ccc(S(=O)(=O)Nc2c(Cl)c(Cl)c(O)c3ccccc23)cc1	6.3µM*	/	-10%	/	/
O=C(c1ccccc1)c1cc2ccc(O)cc2oc1=O	3.5µM*	?	14%	?	7.3µM*
O=S(=O)(c1ccccc1)N1CCC2(CCN(c3ccccc3)CC2)CC1	/	6%	-3%	/	/
CCOc1ccc(OCC(=O)Nc2nccs2)cc1	10µM*	22µM*	0%	?	13µM*
CCOc1ccc(C(=O)/C=C/c2ccc(SC)cc2)cc1	-6%	-1%	-8%	-5%	/
CCc1ccc(C(=O)Nc2cccc(-c3nc4cc(C(C)C)ccc4o3)c2)cc1	/	-1%	/	/	/
CC(C)(C)c1ccc(CN(Cc2ccco2)Cc2nnnn2C2CCCC2)cc1	-5%	7%	-6%	3%	-3%
C=CC1=C2C=C(C3CC3)N(CCOC)C=C2C(=O)C(C)(OC(=O)c2ccco2)C1=O (stereo not given)	-3%[11.5 µM]	/	?	/	/
CCCCCCCCCCCCCCCC(=O)OC[C@@H](NC(=O)C(Cl)Cl)[C@H](O)c1ccc([N+](=O)[O-])cc1	/	-2%	/	/	/
COc1ccc(OCC(=O)NC(Cc2c[nH]c3ccccc23)C(=O)O)cc1 (stereo not given)	/	-6%	/	/	/
Nc1ccccc1NC(=O)c1ccc(CNC(=O)OCc2cccnc2)cc1	/	/	3%	/	/
CCN1/C(=C/c2ccc3cc(C)cc(C)c3[n+]2CC)Sc2cc(C)ccc21	-10%	-16%	-1%	?	/
Cc1nc(N/N=C/c2ccccn2)sc1C	10µM*	?	-22%	16µM*	18µM*
COc1ccc(-c2cc(-c3ccccc3)n[nH]2)c(O)c1	1%	-4%	-1%	?	/
CCc1nnc2n1N(C(C)=O)C(c1ccc(C(C)(C)C)cc1)=C(C(C)=O)S2	/	-1%	/	/	/
CC(C)(C)C1CCc2c(sc3nc(SCC(=O)O)nc(N)c23)C1 (stereo not given)	25µM*	?	7%	-1%	/
COc1ccccc1NC(=O)CC(c1cc(OC)c(OC)c(OC)c1)N1Cc2ccccc2C1=O (stereo not given)	/	-7%	/	/	/
CC[n+]1c(C)sc2sc3ccccc3c21	2.8µM*	/	?	/	4.6µM*
COc1ccc(OC2C(O)COC2/C=C/C#Cc2ccc(F)cc2F)cc1 (stereo not given)	/	/	-1%[12.9 µM]	/	/
SMILES	LmPK inh	Tb PYK inh	Giardia FBPA inh	RE007 growth inh	LmPK inh confirm
CO[C@@H]1[C@@H](OC2OC(C)C(OC3CC(C)(O)C(O)C(C)O3)C(N(C)C)C2O)[C@@H](CC=O)C[C@@H](C)[C@@H](OC2CCC(N(C)C)C(C)O2)/C=C/C=C/C[C@@H](C)OC(=O)C[C@H]1OC(C)=O (stereo not given in full)	/	1%	/	/	/
CC(C)[C@H](N)c1nnc(SCc2ccc(Cl)cc2)o1	-1%	0%	-4%	1%	-2%
CCN(CC)S(=O)(=O)c1ccc2nc(NC(=O)c3cccnc3)sc2c1	/	0%	/	/	/
CN(C)c1ccc(CNC(=O)c2cnc3sc(N4CCCCCC4)nn3c2=O)cc1	/	3%	/	/	/
CC(C)c1nn2c(=O)cc(COC(=O)c3ccccc3NC(=O)c3cccc(Cl)c3)nc2s1	/	1%	/	/	/
O=C(COc1ccccc1[N+](=O)[O-])N(Cc1ccco1)c1ccccn1	/	-6%	/	/	/
Cn1c(Cl)nc2ccccc21	-3%	1%	1%	4%	/
CCCC1CC(C)(/C(C)=N\NC(N)=S)OC1=O (stereo not given)	-2%	4%	-19%	-5%	/
CS(=O)(=O)N(CC(=O)N/N=C/c1cc([N+](=O)[O-])ccc1Cl)c1ccccc1	-1%	-9%	?	0%	/
CC1=CN2C(=N)/C(=C/c3ccc([N+](=O)[O-])o3)C(=O)N=C2S1	-2%	-30%	?	32µM*	/
O=c1c2ccccc2sn1-c1ccccc1F	/	7.1µM*	/	35µM*	/
Cc1ccc(NC(=O)C2(c3cccs3)CCOCC2)cc1Cl	/	1%	/	/	/
Cc1ccc(N)c(C)c1	/	1%	/	11%	/
Cc1ccc(C)c(N2CCN(S(=O)(=O)c3ccc(C(=O)N(C)C)s3)CC2)c1	/	-1%	/	/	/
Cn1c(/N=C/c2ccc3c(c2)OCO3)nc2ccccc21	13µM*	-15%	-24%	-6%	/
COc1ccc(C(=O)Nc2scc(-c3ccc(Cl)cc3Cl)c2C(N)=O)cc1	5%	4%	-7%	-14%	0%
COc1cc(/C=C2\SC(c3ccc(C)cc3)=NC2=O)cc(OC)c1OC	?	?	?	-3%	/
Cc1cccc(/C=C/C(=O)c2ccc([N+](=O)[O-])o2)c1	/	0%	/	7%	/
CCCCCCCCCCCCCCCC(=O)O[C@@H]1CC(C)=C(\C=C/C(C)=C\C=C/C(C)=C\C=C\C=C(C)\C=C\C=C(C)\C=C\C2=C(C)C[C@@H](OC(=O)CCCCCCCCCCCCCCC)CC2(C)C)C(C)(C)C1	/	2%	/	/	/
O=C(O)c1ccc(N2CCCCC2)cc1O	2%	3%	5%	1%	/
O=C1C=CC(=Nc2cccc3c2C(=O)c2ccccc2-3)O1	/	8%	/	1%	/
COc1cc(-c2nc(-c3ccccn3)no2)cc(OC)c1OC	4%	-1%	0%	-10%	/
COn1c(SCc2ccc(Cl)cc2)nc2ccccc2c1=O	8%	-25%	1%	8%	2%
